Measured values as given in PubChem BioAssay (Tox21).
“And” between values parts separate entries of the source, which are not always exact repeats. Identical values can stand only once. Records with an inconclusive call do not appear. Where a call stands in place of a potency, no number is given. Some structures have more than one record in an assay (separate samples or runs), and their calls can disagree. The source made the active and inactive calls. Unless noted, calls follow the shape of the full dose curve.

Key:
[1] = Nuclear factor erythroid 2-related factor 2/antioxidant responsive element (Nrf2/ARE) small molecule agonists: qHTS cell viability counter screen in human keratinocytes (AID 1919968; active = well fitted cell-killing curve with a large enough effect in the repeat runs; also: nearly all actives have a fitted effect of over 55% in size; also: potency is read from the fitted curve at half-maximal effect)
Summary of the method: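 HaCaT ARE reporter line, 1,500 cells/well; 5 h settle, 37 C/5% CO2; cpd in DMSO pinned; 23 h exposure; CellTiter-Fluor, 1 h; fluorescence.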

[2] = Nuclear factor erythroid 2-related factor 2/antioxidant responsive element (Nrf2/ARE) small molecule agonists: luciferase reporter gene qHTS assay in human keratinocytes (AID 1919969); also: nearly all actives have a fitted effect of over 35% in size; also: potency is read from the fitted curve at half-maximal effect
[3] = molecular target: Gonadotropin-releasing hormone receptor (Homo sapiens) (UniProt P30968); assay: Human gonadotropin-releasing hormone receptor (GnRHR) small molecule agonists, calcium flux assay in GnRHR-HEK293 cells (AID 1920063); also: nearly all actives have a fitted effect of over 35% in size; also: potency is read from the fitted curve at half-maximal effect
Summary of the method: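 GnRHR-HEK293, 1500 cells/well, 18 h 37 C/5% CO2; Ca dye 1 h 37 C; cpd pinned (DMSO), agonist mode; kinetic FL 480/540, 3 min, 1 s reads; 15 conc, n=3.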

[4] = G protein-coupled receptor (GPCR) small molecule agonists, calcium flux assay: HEK293 wild type cell line counter screen (AID 1920065)
Summary of the method: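 Kinetic fluorescence at Ex/Em 480/540, recorded every second over 3 min, served as the read-out after compound addition. Each compound was tested at 15 concentrations in triplicate on cells pre-loaded with calcium dye for 1 h.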

[5] = p53 small molecule agonists, cell-based qHTS assay with human liver microsomes: qHTS cell viability counter screen (AID 1963579); also: nearly all actives have a fitted effect of over 45% in size; also: potency is read from the fitted curve at half-maximal effect
Summary of the method: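 Luminescent CellTiter-Glo read-out, 30 min at room temperature, gauged cytotoxicity in p53RE-bla cells exposed 16 h at 37 C to DMSO-dissolved compounds with metabolic activation by human liver microsomes and NADPH, each 0.5 mg/mL final.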

[6] = p53 small molecule agonists, cell-based qHTS assay: qHTS cell viability counter screen (AID 1963581); also: nearly all actives have a fitted effect of over 45% in size; also: potency is read from the fitted curve at half-maximal effect
Summary of the method: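 HCT-116 p53RE-bla cells, 4,000/well, plated 5 h before compound pin transfer; 16 h at 37 C; bla substrate 2 h RT; then CellTiter-Glo, 30 min RT, luminescence.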

[7] = molecular target: 5-hydroxytryptamine receptor 2A (Homo sapiens) (UniProt P28223); assay: 5-hydroxytryptamine receptor 2A (HTR2A) small molecule antagonists, cell-based qHTS assay (AID 1963586); also: nearly all actives have a fitted effect of over 45% in size
Summary of the method: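 Antagonist-mode intracellular calcium assay: DOI (4 nM) added after 5 min compound pre-incubation at room temperature to dye-loaded HTR2A-CHO cells. Fluorescence followed for 3 min, sampled every second.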

[8] = molecular target: 5-hydroxytryptamine receptor 2A (Homo sapiens) (UniProt P28223); assay: 5-hydroxytryptamine receptor 2A (HTR2A) small molecule agonists, cell-based qHTS assay (AID 1963587); also: nearly all actives have a fitted effect of over 30% in size; also: potency is read from the fitted curve at half-maximal effect
Summary of the method: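 Kinetic calcium-flux fluorescence (2 min, 1 sec intervals) after compound addition in agonist mode. HTR2A-CHO cells were cultured 18 h, then dye-loaded 1 h at 37 C.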

[9] = molecular target: Muscarinic acetylcholine receptor M1 (Homo sapiens) (UniProt P11229); assay: Cholinergic receptor muscarinic 1 (CHRM1) small molecule antagonists, cell-based qHTS assay (AID 1963588); also: nearly all actives have a fitted effect of over 40% in size; also: potency is read from the fitted curve at half-maximal effect
Summary of the method: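 CHRM1-CHO calcium-flux assay, antagonist mode. Cells were seeded 18 h, dye-loaded 1 h at 37 C and given compound for 5 min at RT, then acetylcholine was added at 50nM. FDSS fluorescence was read 3 min; 15 concentrations, three runs.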

[10] = molecular target: Muscarinic acetylcholine receptor M1 (Homo sapiens) (UniProt P11229); assay: Cholinergic receptor muscarinic 1 (CHRM1) small molecule agonists, cell-based qHTS assay (AID 1963589); also: nearly all actives have a fitted effect of over 35% in size; also: potency is read from the fitted curve at half-maximal effect
Summary of the method: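 Human M1 in stable CHO line; 18 h plating, 1 h dye load 37 C; cpd added (agonist mode); Ca2+ fluorescence kinetic read, 1 s intervals; 15 conc, 3 runs.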

[11] = cAMP Responsive Elements (CRE) small molecule agonists, cell-based qHTS assay (AID 1963590)
Summary of the method: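 HEK 293T CRE-bla, 2,000 cells/well, 18 h preincubation 37 C/5% CO2; cpds (DMSO) pinned, 3 h; LiveBLAzer B/G FRET substrate, 2 h RT.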

[12] = cAMP Responsive Elements (CRE) small molecule antagonists, cell-based qHTS assay (AID 1963591; active = well fitted inhibition curve with a large enough effect in the signal ratio in the repeat runs, not every such curve was filed as active; the % refers to the signal ratio)
Summary of the method: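 Beta-lactamase reporter read by FRET substrate (LiveBLAzer B/G) after 2 h at room temperature. CRE-bla HEK293T cells had received compound plus 0.25 uM (final) NKH477 for 3 h at 37 °C.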

[13] = molecular target: Beta-2 adrenergic receptor (Homo sapiens) (UniProt P07550); assay: Adrenergic beta2 receptor (ADRB2) small molecule antagonists, cell-based qHTS assay (AID 1963592); also: series mostly up to about 92 µM; nearly all actives have a fitted effect of over 50% in size
Summary of the method: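 Cells (CHO, stable ADRB2 overexpression) incubated 18-20hr at 37C; compounds added from DMSO; agonist mix (1nM isoproterenol, 100uM IBMX, 25uM Ro-20-1724) added; 0.5hr RT; d2-cAMP and anti-cAMP-cryptate added; 1hr RT; 665/615 nm read.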

[14] = molecular target: D(2) dopamine receptor (Homo sapiens) (UniProt P14416); assay: Dopamine D2 receptor (DRD2) small molecule agonists, cell-based qHTS assay (AID 1963594); also: nearly all actives have a fitted effect of over 35% in size
Summary of the method: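 cAMP accumulation in DRD2-HEK293 cells measured by HTRF after 1 h detection; compounds added 10 min before NKH477 (200nM […]) forskolin-analogue stimulation, 30 min at room temperature, with Ro20-1724 present at 0.1 mM final.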

[15] = molecular target: D(2) dopamine receptor (Homo sapiens) (UniProt P14416); assay: Dopamine D2 receptor (DRD2) small molecule antagonists, cell-based qHTS assay (AID 1963595; active = well fitted inhibition curve with a large enough effect in the signal ratio in the repeat runs, with a control signal flat; the % refers to the signal ratio)
Summary of the method: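 Antagonist mode in DRD2-HEK293 cells: after compound addition with 0.1 mM Ro20-1724, cells received quinpirole (12 nM) and NKH477 (200 nM) for 30 min at room temperature; HTRF cAMP read after 1 h detection.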

[16] = p53 small molecule agonists, cell-based qHTS assay with human liver microsomes (AID 1963577);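 also: p53 response element beta-lactamase reporter cells with liver microsomes plus NADPH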
Summary of the method: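 p53RE-bla cells; 5 h settle, 37 C/5% CO2; cpd + HLM 0.5 mg/mL + NADPH 0.5 mg/mL (final); 16 h 37 C; LiveBLAzer 2 h RT dark; fluorescence readout.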

[17] = p53 small molecule agonists, cell-based qHTS assay with rat liver microsomes (AID 1963578)
Summary of the method: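 Rat liver microsome activation: microsomes 0.5 mg/mL, NADPH 0.5 mg/mL final; p53RE-bla cells, 16 h 37 C; LiveBLAzer readout, 2 h RT dark.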

[18] = p53 small molecule agonists, cell-based qHTS assay with rat liver microsomes: qHTS cell viability counter screen (AID 1963580); also: nearly all actives have a fitted effect of over 45% in size; also: potency is read from the fitted curve at half-maximal effect
Summary of the method: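 HCT-116 p53RE-bla, 4,000 cells/well, 5 h pre-incubation; cpd + rat liver microsomes 0.5 mg/mL + NADPH 0.5 mg/mL (final); 16 h, 37 C; CellTiter-Glo, 30 min RT; luminescence.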

[19] = p53 small molecule agonists, cell-based qHTS assay (AID 1963582; active = well fitted activation curve with a large enough effect in the signal ratio in the repeat runs, not every such curve was filed as active; the % refers to the signal ratio)
Summary of the method: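 Reporter line: p53RE-bla. Pre-incubation 5 h, 37 C, 5% CO2; compound (DMSO, pin tool) 16 h, 37 C; B/G FRET substrate 2 h RT; fluorescence intensity read.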

[20] = molecular target: Beta-2 adrenergic receptor (Homo sapiens) (UniProt P07550); assay: Adrenergic beta2 receptor (ADRB2) small molecule agonists, cell-based qHTS assay (AID 1963593);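 also: CHO cells stably overexpressing human ADRB2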
Summary of the method: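 CHO cells stably over-expressing ADRB2 were plated overnight at 37C, then dosed with compounds plus a stimulation mix containing 100uM IBMX and 25uM Ro-20-1724 for 0.5hr at room temperature. cAMP was measured by HTRF competition, 1hr.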

Sequence of Beta-2 adrenergic receptor (Homo sapiens) (P07550 whole entry, looked up): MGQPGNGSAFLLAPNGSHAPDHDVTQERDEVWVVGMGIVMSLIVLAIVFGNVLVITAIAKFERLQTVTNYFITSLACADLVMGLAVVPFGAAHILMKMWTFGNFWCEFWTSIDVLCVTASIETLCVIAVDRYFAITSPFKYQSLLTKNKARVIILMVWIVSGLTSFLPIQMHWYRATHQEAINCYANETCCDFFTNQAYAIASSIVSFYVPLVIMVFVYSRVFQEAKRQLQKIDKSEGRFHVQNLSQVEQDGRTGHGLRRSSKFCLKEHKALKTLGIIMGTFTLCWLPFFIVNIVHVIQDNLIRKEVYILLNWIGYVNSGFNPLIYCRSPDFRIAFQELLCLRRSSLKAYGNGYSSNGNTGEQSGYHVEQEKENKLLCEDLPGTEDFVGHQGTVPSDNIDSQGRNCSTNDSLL
Sequence of D(2) dopamine receptor (Homo sapiens) (P14416 whole entry, looked up): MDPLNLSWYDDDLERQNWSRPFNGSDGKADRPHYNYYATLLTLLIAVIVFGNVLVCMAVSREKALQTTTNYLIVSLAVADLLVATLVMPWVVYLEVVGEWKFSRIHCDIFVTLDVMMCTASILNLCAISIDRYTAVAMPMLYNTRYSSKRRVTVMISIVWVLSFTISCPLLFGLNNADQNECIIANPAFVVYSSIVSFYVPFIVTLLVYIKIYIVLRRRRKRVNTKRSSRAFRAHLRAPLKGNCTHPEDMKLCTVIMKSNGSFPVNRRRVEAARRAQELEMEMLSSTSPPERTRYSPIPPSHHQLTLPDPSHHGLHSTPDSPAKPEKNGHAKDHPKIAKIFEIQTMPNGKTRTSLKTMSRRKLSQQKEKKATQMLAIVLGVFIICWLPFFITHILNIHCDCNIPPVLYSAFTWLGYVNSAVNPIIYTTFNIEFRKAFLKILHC
Sequence of Gonadotropin-releasing hormone receptor (Homo sapiens) (P30968 whole entry, looked up): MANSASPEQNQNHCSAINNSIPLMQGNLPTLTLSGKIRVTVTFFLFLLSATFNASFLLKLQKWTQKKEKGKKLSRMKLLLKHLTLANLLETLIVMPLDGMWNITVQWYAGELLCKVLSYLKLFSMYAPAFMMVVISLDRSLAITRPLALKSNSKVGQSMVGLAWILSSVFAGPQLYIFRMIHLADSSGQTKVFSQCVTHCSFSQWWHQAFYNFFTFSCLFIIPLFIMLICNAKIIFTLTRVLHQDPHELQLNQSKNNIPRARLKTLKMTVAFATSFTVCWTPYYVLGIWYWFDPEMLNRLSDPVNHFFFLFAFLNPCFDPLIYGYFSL
Sequence of 5-hydroxytryptamine receptor 2A (Homo sapiens) (P28223 whole entry, looked up): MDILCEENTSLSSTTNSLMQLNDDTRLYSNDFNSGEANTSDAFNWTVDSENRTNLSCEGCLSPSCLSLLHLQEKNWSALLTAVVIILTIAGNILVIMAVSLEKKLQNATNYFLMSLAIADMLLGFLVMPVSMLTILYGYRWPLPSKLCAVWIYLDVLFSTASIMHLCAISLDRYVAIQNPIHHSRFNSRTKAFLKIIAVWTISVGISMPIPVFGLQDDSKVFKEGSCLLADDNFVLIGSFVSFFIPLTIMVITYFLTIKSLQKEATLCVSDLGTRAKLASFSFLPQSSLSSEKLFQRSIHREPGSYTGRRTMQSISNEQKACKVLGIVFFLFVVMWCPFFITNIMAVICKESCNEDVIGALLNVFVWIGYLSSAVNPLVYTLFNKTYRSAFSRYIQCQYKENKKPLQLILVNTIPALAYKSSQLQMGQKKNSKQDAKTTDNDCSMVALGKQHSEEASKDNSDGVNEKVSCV
Sequence of Muscarinic acetylcholine receptor M1 (Homo sapiens) (P11229 whole entry, looked up): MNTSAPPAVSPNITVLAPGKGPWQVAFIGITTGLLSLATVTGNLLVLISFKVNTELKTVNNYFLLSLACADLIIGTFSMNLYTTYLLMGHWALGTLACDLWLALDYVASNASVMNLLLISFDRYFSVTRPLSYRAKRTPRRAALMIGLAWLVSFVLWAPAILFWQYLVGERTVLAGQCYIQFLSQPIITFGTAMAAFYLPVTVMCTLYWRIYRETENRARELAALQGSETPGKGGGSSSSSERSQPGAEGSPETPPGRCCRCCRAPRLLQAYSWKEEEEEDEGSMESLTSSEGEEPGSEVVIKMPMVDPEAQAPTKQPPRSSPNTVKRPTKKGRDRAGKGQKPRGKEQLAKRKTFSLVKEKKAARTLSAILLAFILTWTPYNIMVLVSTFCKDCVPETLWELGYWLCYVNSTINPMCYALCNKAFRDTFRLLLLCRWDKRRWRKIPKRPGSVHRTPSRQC

| SMILES | Potency [1] | Potency [2] | Potency [3] | Potency [4] | Potency [5] | Potency [6] | Potency [7] | Potency [8] | Potency [9] | Potency [10] | Potency [11] | Potency [12] | Potency [13] | Potency [14] | Potency [15] | Potency [16] | Potency [17] | Potency [18] | Potency [19] | Potency [20] |
| --- | --- | --- | --- | --- | --- | --- | --- | --- | --- | --- | --- | --- | --- | --- | --- | --- | --- | --- | --- | --- |
| CCCCn1cc[n+](C)c1C | inactive | inactive | inactive | inactive | inactive | inactive | inactive | inactive | inactive | inactive | inactive | inactive | inactive | inactive | inactive | – | – | – | – | – |
| CC1(C)C(C=C(Cl)Cl)C1C(=O)OC(C#N)c1cccc(Oc2ccccc2)c1 (stereo not drawn) | inactive | inactive | inactive | – | inactive | inactive | – | – | inactive | inactive | inactive | inactive | inactive | inactive | inactive | inactive | inactive | inactive | inactive | inactive |
| Nc1nc(=S)[nH][nH]1 | inactive | inactive | – | inactive | inactive | inactive | inactive | inactive | inactive | inactive | inactive | inactive | inactive | inactive | inactive | inactive | inactive | inactive | inactive | inactive |
| CCN(CC)C(=O)SCc1ccc(Cl)cc1 | inactive | inactive | inactive | inactive | inactive | inactive | – | inactive | – | inactive | inactive | inactive | inactive | inactive | inactive | – | – | inactive | inactive | – |
| C[N+](C)(C)Cc1ccccc1 | inactive | inactive | inactive | – | inactive | inactive | inactive | inactive | inactive | 3.07 µM (active) and 5.49 µM (active) | inactive | inactive | inactive | – | inactive | – | – | inactive | – | inactive |
| CC(Cl)Cl | inactive | 5.84 µM (active) | inactive | – | inactive | inactive | inactive | – | inactive | – | inactive | inactive | inactive | inactive | inactive | inactive | inactive | – | inactive | – |
| CN=C=O | inactive | inactive | inactive | inactive | inactive | inactive | inactive | inactive | inactive | inactive | inactive | inactive | inactive | inactive | inactive | inactive | inactive | inactive | – | – |
| CN(C)CCO | inactive | 69.1 µM (active) and inactive | inactive | inactive | inactive | – | inactive | inactive | inactive | inactive | inactive | inactive | inactive | inactive | – | – | inactive | inactive | inactive | inactive |
| CN(N=O)C(N)=O | inactive | inactive | inactive | inactive | – | inactive | inactive | inactive | inactive | inactive | inactive | inactive | inactive | inactive | – | inactive | inactive | inactive | inactive | – |
| COC(=O)c1cncn1C(C)c1ccccc1 (stereo not drawn) | inactive | inactive | inactive | – | inactive | inactive | inactive | inactive | inactive | inactive | inactive | inactive | inactive | inactive | inactive | inactive | inactive | inactive | inactive | inactive |
| CCCCCCCCCCCCCCCC[N+](C)(C)C | 61.1 µM (active) and 5.96 µM (active) | inactive | 13.3 µM (active) and 30.9 µM (active) and 12 µM (active) | – | inactive | inactive | inactive | 18.8 µM (active) and 38.9 µM (active) | 2.03 µM (active) and 840 nM (active) | – | – | inactive | – | inactive | inactive | – | – | inactive | – | inactive |
| CCC[N+]1(C)CCCCC1 | inactive | inactive | inactive | inactive | inactive | inactive | inactive | inactive | – | inactive | inactive | inactive | inactive | inactive | inactive | – | – | inactive | – | – |
| CCCCCCCCCCCCCCn1cc[n+](C)c1 | 13.7 µM (active) and 27 µM (active) and inactive | inactive | – | inactive | 40.9 µM (active) and 40.3 µM (active) and inactive | 28.9 µM (active) and inactive | inactive | 21.9 µM (active) and 30.6 µM (active) and inactive | 1.88 µM (active) and inactive | inactive | inactive | inactive | inactive | inactive | inactive | inactive | inactive | 16.3 µM (active) and 32.1 µM (active) and inactive | inactive | inactive |
| CCOP(=S)(OCC)Oc1ccc2c(C)c(Cl)c(=O)oc2c1 | inactive | inactive and 10.6 µM (active) | inactive | inactive | inactive | inactive | inactive | inactive | inactive | – | – | – | – | inactive | inactive | – | inactive | inactive | inactive | – |
